Test results taken from ChEMBL document CHEMBL3988442, “University of Dundee, Small-Polar-MMV Screening Library” (2021).

These molecules were tested against T1, Aspartate--tRNA(Asp/Asn) ligase (Mycobacterium tuberculosis (strain ATCC 25618 / H37Rv)) (UniProt P9WFW3) (assay: Assay for Asp RNA synthetase-1 from Mycobacterium tuberculosis). Details: 30 µM.
T1 sequence (whole entry): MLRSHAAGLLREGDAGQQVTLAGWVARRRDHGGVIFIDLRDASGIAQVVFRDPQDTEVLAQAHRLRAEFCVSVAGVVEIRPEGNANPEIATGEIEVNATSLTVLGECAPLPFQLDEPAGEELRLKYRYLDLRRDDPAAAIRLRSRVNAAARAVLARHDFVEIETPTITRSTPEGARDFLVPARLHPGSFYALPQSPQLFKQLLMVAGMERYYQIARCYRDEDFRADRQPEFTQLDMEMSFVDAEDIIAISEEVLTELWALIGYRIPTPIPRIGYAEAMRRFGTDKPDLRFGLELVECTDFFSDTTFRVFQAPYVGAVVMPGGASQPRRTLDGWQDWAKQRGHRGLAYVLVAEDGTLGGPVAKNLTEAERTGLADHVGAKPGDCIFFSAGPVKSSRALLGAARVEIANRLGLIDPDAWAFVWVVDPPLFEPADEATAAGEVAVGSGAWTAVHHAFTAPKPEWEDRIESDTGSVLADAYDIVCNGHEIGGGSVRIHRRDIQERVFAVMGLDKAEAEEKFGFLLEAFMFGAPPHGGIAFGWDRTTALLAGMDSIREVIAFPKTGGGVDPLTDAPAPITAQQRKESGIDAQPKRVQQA
Assay type: functional
Parameters: scale not given: in the data most compounds retested in dose-response had high values

| Structure (SMILES) | Percent Effect [%] |
| --- | --- |
| Cc1ccc(C)c(OC2CCN(C(=O)c3ccc(C)[nH]c3=O)CC2)c1 | -5.01 |
| COc1ccc(OCC(=O)NC(C)c2ccc(F)cc2)c(C(=O)O)c1 (stereo unspecified) | 0.691 |
| CNC(=O)COc1ccc(CNCc2ccc(F)cc2F)cc1 | 3.4 |
| Cc1ccc(CNC(=O)Nc2nnc(C)s2)cn1 | 4.24 |
| Cc1ccc(S(=O)(=O)Nc2ccc(=O)n(C)c2)cc1 | 26.8 |
| CCn1cnnc1CNC(=O)N1CCC(Cc2cccnc2)CC1 | -1.93 |
| O=C(NCc1cccnc1)C1=NN(c2ccccc2)C(=O)CN1 | 14.8 |
| Cc1csc(N2CCCN(C(=O)c3cnns3)CC2)n1 | 1.66 |
| Cc1nnc2n1CCN(CCC(=O)Nc1sccc1C#N)C2 | 1.26 |
| CCOCC1CC2(CCN(Cc3ccccn3)CC2)CO1 (stereo unspecified) | 0.869 |
| Cc1cc(C(=O)N2CCCCC2C)ccc1NCC(=O)N1CCOCC1 (stereo unspecified) | -12.3 |
| C[C@@H]1CN(C(=O)c2ccsc2)C[C@]12CCN(c1ccsc1)C2=O | -1.75 |
| O=C(c1cccnc1-n1cncn1)N1CCc2ccccc2C1 | -3.76 |
| Cc1nc(C)c(C(=O)N2CCCC2c2nnc3n2CCCCC3)s1 (stereo unspecified) | -7.53 |
| CNc1snc(C)c1C(=O)N1CCCC(n2ccnc2C(C)C)C1 (stereo unspecified) | 1.51 |
| CCCN(C)C(=O)c1ccc2c(c1)[nH]c(=O)n2CCOCC | -2.29 |
| Cc1ccn(CCC(=O)N2CCOC(c3nc(-c4cccs4)no3)C2)n1 (stereo unspecified) | -0.897 |
| CCCNC(=O)CNC(=O)CCc1ccccc1Br | -2.76 |
| CN1CCOC(CN(C(=O)Cc2ccccc2F)c2nccs2)C1 (stereo unspecified) | -1.89 |
| Cc1ccccc1CC(=O)N(C)C1CCCC1 | -6.33 |
| Cc1cc(C)cc(C2(C(=O)N3CCCC(n4cncn4)C3)CC2)c1 (stereo unspecified) | 0.962 |
